The source of these data is PubChem BioAssay (Tox21).

Assay [1] in a line: qHTS assay to identify small molecule agonists of the vitamin D receptor (VDR) signaling pathway - cell viability counter screen (AID 743224; active means well fitted curve in the direction sought with a large enough effect in the repeat runs; an effect the other way counts as inactive or inconclusive; further: nearly all actives have a fitted effect of over 50% in size; further: potency means the concentration at half of the fitted maximal effect). In a few lines: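 Cells: VDR-bla, 2,000/well, settled 4 h. Treatment: compounds in DMSO, 16 h, 37C/5% CO2. Readout: CellTiter-Glo luminescence after 30 min RT.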
For orientation: qHTS replaces the single test concentration by a dilution series.

A short description of assay [2]: qHTS assay to identify small molecule antagonists of the vitamin D receptor (VDR) signaling pathway - cell viability counter screen (AID 743225; active means well fitted curve in the direction sought with a large enough effect in the repeat runs; an effect the other way counts as inactive or inconclusive; further: nearly all actives have a fitted effect of over 50% in size; further: potency means the concentration at half of the fitted maximal effect). In a few lines: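 Parallel cytotoxicity test: VDR-UAS-bla HEK 293T, 3 nM (final) 1-alpha,25-dihydroxyvitamin D3 with test compound, 16 h, 37C. Endpoint is CellTiter-Glo luminescence in the same wells.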
The nature of assay [3]: qHTS assay to identify small molecule agonists of the NFkB signaling pathway - cell viability counter screen (AID 1159515). Further: nearly all actives have a fitted effect of over 55% in size. Further: potency means the concentration at half of the fitted maximal effect. An outline of the steps:
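Cells are seeded (2,000 NFkB-bla ME-180 per well), rested overnight, and dosed with DMSO-dissolved compounds for 5 hr at 37 C. Viability is then read by CellTiter-Glo luminescence after 30 min at room temperature.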

The nature of assay [4]: qHTS assay to identify small molecule agonists of the endoplasmic reticulum stress response signaling pathway (AID 1159516; active means well fitted activation curve with a large enough effect in the signal ratio in the repeat runs, not every such curve was filed as active; the % refers to the signal ratio; further: potency means the concentration at half of the fitted maximal effect). An outline of the steps: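 Cells are seeded at 1,500 per well and incubated overnight. Compounds in DMSO are added for 5 hr at 37 C, then beta-lactamase FRET substrate for 2 hr at room temperature, and fluorescence at 460 and 530 nm is measured.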
The nature of assay [5]: qHTS assay to identify small molecule antagonists of the retinoid-related orphan receptor gamma (ROR-gamma) signaling pathway - cell viability counter screen (AID 1159520; active means well fitted curve in the direction sought with a large enough effect in the repeat runs; an effect the other way counts as inactive or inconclusive; further: nearly all actives have a fitted effect of over 50% in size). An outline of the steps:
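Tet-on ROR gamma CHO cells were given compounds for 2 hr, then doxycycline hyclate at 1 uM final, and incubated 16 hr at 37 C. Viability was measured as ATP content by CellTiter-Glo luminescence.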

The target in assay [6] is Nuclear receptor ROR-gamma (Homo sapiens) (UniProt P51449). The assay can be described thus: qHTS assay to identify small molecule antagonists of the retinoid-related orphan receptor gamma (ROR-gamma) signaling pathway (AID 1159521; active means well fitted curve in the direction sought with a large enough effect in the repeat runs; an effect the other way counts as inactive or inconclusive; further: nearly all actives have a fitted effect of over 50% in size; further: potency means the concentration at half of the fitted maximal effect). In a few lines: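 Decreased RORE-driven luciferase luminescence indicates antagonism. Tet-on RORγ CHO cells received compound, then 1 uM final doxycycline 2 h later; signal read after 16 h incubation.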

Assay [7] is described as follows: qHTS assay to identify small molecule agonists of the AP-1 signaling pathway - cell viability counter screen (AID 1159525). Further: nearly all actives have a fitted effect of over 55% in size. Further: potency means the concentration at half of the fitted maximal effect. In a few lines: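 Same-well cytotoxicity counter screen of the Tox21 10K library in ME-180 cells. The readout is ATP-dependent luminescence after 5 h compound treatment. Data are normalised to DMSO and tetra n-octyl ammonium bromide controls.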

Assay [8] can be described thus: qHTS assay to identify small molecule agonists of the AP-1 signaling pathway (AID 1159526).
In assay [9] the target is Retinoic acid receptor RXR-alpha (Homo sapiens) (UniProt P19793). The assay can be described thus: qHTS assay to identify small molecule agonists of the RXR signaling pathway (AID 1159527). Further: nearly all actives have a fitted effect of over 35% in size. Further: potency means the concentration at half of the fitted maximal effect. An outline of the steps: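 16 hr incubation of compound-treated RXR-alpha-UAS-bla HEK 293T cells (2% charcoal-stripped FBS, 37 C) preceded a 2 hr room-temperature LiveBLAzer FRET substrate step and blue/green fluorescence measurement.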

Assay [10] is described as follows: qHTS assay to identify small molecule agonists of the endoplasmic reticulum stress response signaling pathway - cell viability counter screen (AID 1159517). An outline of the steps: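 In parallel with the ESRE reporter read, cytotoxicity was scored by CellTiter-Glo luminescence (30 min, room temperature) on HeLa ESRE-bla cells dosed for 5 hr.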

Inconclusive results are not listed. Calls of active or inactive are those of the source. Unless noted, the call rests on the fitted dose curve.

Retinoic acid receptor RXR-alpha (Homo sapiens), sequence (P19793 whole entry, looked up): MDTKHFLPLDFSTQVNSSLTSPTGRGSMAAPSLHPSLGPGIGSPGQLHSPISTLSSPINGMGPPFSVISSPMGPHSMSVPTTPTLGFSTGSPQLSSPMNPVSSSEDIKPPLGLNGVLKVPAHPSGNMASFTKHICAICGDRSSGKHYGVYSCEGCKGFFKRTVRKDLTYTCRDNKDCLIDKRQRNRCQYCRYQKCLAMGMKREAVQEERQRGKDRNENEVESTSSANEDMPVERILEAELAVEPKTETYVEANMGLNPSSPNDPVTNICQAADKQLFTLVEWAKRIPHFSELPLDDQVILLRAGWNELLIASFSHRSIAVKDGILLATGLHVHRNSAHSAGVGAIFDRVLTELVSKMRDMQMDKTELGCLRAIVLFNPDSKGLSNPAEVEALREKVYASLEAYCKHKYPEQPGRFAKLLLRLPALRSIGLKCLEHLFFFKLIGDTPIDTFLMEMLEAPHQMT

Turning to `CCOP(=S)(OCC)SC(CCl)N1C(=O)c2ccccc2C1=O` (configuration not stated), the Potency entry in [1], in [2], in assay [3], in assay [4], in [5] and in assay [6] was “inactive” throughout. In addition, the Potency result in [7] and in assay [8] was “inactive” in each case.
On to `C=CC(=C)C`, for which the Potency result in assay [1], in [2], in assay [3], in assay [4], in [5] and in assay [6] was “inactive” throughout. Besides, the Potency result in assay [7], in assay [8] and in [9] was “inactive” throughout.
Turning to `O=[N+]([O-])c1ccc(CCl)cc1`, the Potency entry in [1], in assay [2], in [3], in [4], in assay [5] and in [6] was “inactive” in each case. The Potency entry in [7] and in [8] was “inactive” each time.
Consider `CN/C(=N\[N+](=O)[O-])NCc1cnc(Cl)s1`, for which the Potency result in [1], in assay [2], in [3], in assay [4], in [6] and in [7] was “inactive” in each case. Further, the Potency entry in assay [8] and in assay [9] was “inactive” each time.
For the compound `COP(=O)(OC)O/C(=C\Cl)c1cc(Cl)c(Cl)cc1Cl`, the Potency entry in [3], in assay [10], in [5] and in assay [7] was “inactive” each time. For the same compound, in assay [6], the Potency is 38.6 µM (active).
On to `COCCC#N`, for which the Potency result in [1], in assay [2], in assay [3], in assay [4], in assay [5] and in assay [6] was “inactive” in each case. Moreover, the Potency entry in assay [7], in assay [8] and in assay [9] was “inactive” in each case.
Take `COc1ccc2c(c1OC)C(=O)O[C@@H]2[C@H]1c2cc3c(cc2CCN1C)OCO3`: the Potency entry in [1], in assay [2], in [3], in assay [4], in assay [5] and in assay [6] was “inactive” in each case. In addition, the Potency result in assay [7], in assay [8] and in [9] was “inactive” each time.
On to `O=Cc1ccccc1`, for which the Potency result in assay [3], in assay [4], in [5], in assay [6], in assay [7] and in assay [8] was “inactive” in each case.
On to `CN`, for which the Potency entry in [1], in [2], in [3], in [4], in assay [5] and in [6] was “inactive” throughout. Moreover, the Potency entry in [7], in assay [8] and in [9] was “inactive” throughout.
On to `CN(C)c1ccc(N)cc1`, for which the Potency in assay [1] is 42.6 µM (active). In addition, the Potency result in assay [3], in assay [4], in [10] and in assay [7] was “inactive” each time.
For the compound `CCOC(=O)Cc1ccccc1`, the Potency result in assay [1], in [3], in assay [4], in [6], in [7] and in assay [8] was “inactive” throughout. The Potency entry in assay [9] was “inactive”.
Take `COc1nc(C)nc(NC(=O)NS(=O)(=O)c2ccccc2Cl)n1`: the Potency entry in [1], in assay [2], in [3], in assay [4], in assay [5] and in assay [6] was “inactive” throughout. Further, the Potency entry in [7], in assay [8] and in [9] was “inactive” throughout.
Take `CSC1=N[C@@](C)(c2ccccc2)C(=O)N1Nc1ccccc1`: the Potency entry in [3], in [4], in [7] and in assay [8] was “inactive” throughout. Besides, in [6], the Potency is 10.9 µM (active).
Regarding `N#CCCl`, the Potency entry in assay [1], in assay [2], in assay [3], in assay [4], in [5] and in [6] was “inactive” throughout. For the same compound, the Potency entry in assay [7] and in assay [8] was “inactive” in each case.
On to `Nc1ccc(N=Nc2ccccc2)cc1`, for which the Potency entry in assay [3], in assay [10], in [5], in [6] and in [7] was “inactive” throughout.
Consider `c1csc(-c2ccc(-c3cccs3)s2)c1`, for which the Potency result in assay [1], in assay [2], in [3], in assay [10] and in assay [7] was “inactive” in each case. Also, the figures for the Potency in assay [4] and in assay [9] were 49 µM (active) and 21.9 µM (active), respectively.
Consider `CCCCCCC[CH2][Sn]([Cl])([Cl])[CH2]CCCCCCC`, for which the Potency result in [2], in [3], in [4], in assay [10] and in assay [7] was “inactive” throughout.
In the case of `O=c1[nH]c(Cl)c(Cl)cc1Cl`, the Potency result in assay [1], in assay [2], in assay [3], in assay [4], in assay [10] and in assay [7] was “inactive” each time. Besides, the Potency result in assay [8] was “inactive”.
With `COC(=O)C(C)N(C(=O)c1ccco1)c1c(C)cccc1C` (configuration not stated), the Potency result in [1], in [2], in assay [3], in assay [4], in assay [10] and in assay [7] was “inactive” in each case. In addition, in assay [8], the Potency entry is “inactive”.
As to `Cc1cnc2c(C(=O)O)c(Cl)ccc2c1`, the Potency result in [1], in assay [2], in assay [3], in assay [4], in assay [5] and in [7] was “inactive” throughout. For the same compound, the Potency entry in assay [8] and in [9] was “inactive” in each case.
Consider `CC1CCCC1`, for which the Potency entry in [1], in [2], in assay [3], in assay [4], in assay [6] and in [7] was “inactive” throughout.
For `Nc1cc(Cl)ccc1Cl`, the Potency entry in assay [1], in assay [2], in assay [3], in assay [10], in assay [5] and in assay [6] was “inactive” each time. The Potency result in [7], in assay [8] and in assay [9] was “inactive” in each case.
`CCCCCON=O`: the Potency result in assay [1], in [2], in [3], in assay [4], in assay [6] and in assay [7] was “inactive” throughout. Also, the Potency entry in assay [8] and in assay [9] was “inactive” each time.
As for `Oc1cc(Cl)cc(Cl)c1`, the Potency entry in assay [1], in assay [2], in [3], in assay [4], in [5] and in assay [6] was “inactive” in each case. Also, the Potency entry in [7], in assay [8] and in assay [9] was “inactive” throughout.
As to `S=C=Nc1ccccc1`, the Potency entry in [1], in [2], in assay [3], in [4], in [5] and in assay [6] was “inactive” in each case. Also, the Potency entry in assay [7], in assay [8] and in assay [9] was “inactive” each time.
With `CCCCN(CCCC)C(=S)S`, the Potency entry in [1], in [2], in assay [3], in assay [4], in [10] and in assay [7] was “inactive” throughout.
Take `C[C@]12CC[C@H]3[C@@H](CCC4=CC(=O)CC[C@@H]43)[C@@H]1CC[C@@H]2OC(=O)CCc1ccco1`: the Potency in assay [1] is 21.1 µM (active). Further, the Potency entry in [3], in [4], in assay [10] and in [7] was “inactive” each time.
As for `[Cl-].[Cl-].[Sn+2]`, the Potency entry in assay [1], in assay [2], in [3], in assay [4], in assay [10] and in assay [7] was “inactive” in each case. Further, the Potency entry in [8] was “inactive”.
On to `CN(C)CCc1c[nH]c2ccccc12`, for which the Potency entry in assay [1], in [2], in assay [3], in assay [4], in [5] and in [6] was “inactive” in each case. Moreover, in [7], the Potency entry is “inactive”.
Consider `C[C@]12Cc3cn[nH]c3C[C@@H]1CC[C@@H]1[C@@H]2CC[C@@]2(C)[C@H]1CC[C@]2(C)O`, for which the Potency was 29.8 µM (active) in assay [1], 23.9 µM (active) in [3], 13.3 µM (active) in assay [6] and 23.9 µM (active) in [7]. Further, the Potency result in assay [2], in assay [4] and in assay [5] was “inactive” in each case.
As to `CCC(OC(C)=O)C(CC(C)NC)(c1ccccc1)c1ccccc1` (configuration not stated), in assay [2], the Potency was 44 µM (active). Moreover, the Potency entry in assay [3], in assay [4], in assay [10] and in assay [7] was “inactive” each time.
